High-throughput results deposited in PubChem BioAssay by National Center for Advancing Translational Sciences (NCATS).
Hits are enriched below; roughly 7.6% of the tested compounds scored in any of these assays.
SW480 rereplic: A quantitative high throughput screen for small molecules that induce DNA re-replication in SW480 colon adenocarcinoma cells; Potency, µM (series often up to 46.1 µM), for inactives: at the highest dose re-replication activation, most hits filed as activators; 1.8% of 340,000 active; SW480 DNA re-replication, Hoechst DNA content imaging, 48 h; AID 624297, 2012; note: potency is the fitted concentration of half-maximal effect; % of control where 0% means no effect; nearly all actives have a fitted effect of over 55% in size
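Per well, 250 cells were exposed to pinned compound for 48 hr. Nuclear DNA was visualised with Hoechst (40 min, 37 C) and total object intensity recorded by fluorescence scanning.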
KB-V1 cytotox: qHTS assay for MDR1-selective chemotherapeutics: Primary screen using the drug-selected MDR subline cells KB-V1 | KB-V1 MDR cells viability, CellTiter-Glo, 72 h | Potency, µM (top dose mostly 46.1 µM), hits mostly cytotoxic | 3.4% of 400,000 active; note: potency is the fitted concentration of half-maximal effect; % is set by controls: 0 for no effect and ±100 for the full control effect; nearly all actives have a fitted effect of over 60% in size
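qHTS viability screen in drug-selected KB-V1 MDR cells: 72 h compound treatment at 37 degrees C, ATP luminescence end point.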
KCNH2 WT inh: qHTS for Inhibitors of KCHN2 3.1: Wildtype qHTS | Voltage-gated inwardly rectifying potassium channel KCNH2 (Homo sapiens), Q12809 | U2OS, BacMam KCNH2, thallium flux FluxOr; stronger effect = lower value | activity change, % at 1.84 µM | 0.37% of 340,000 active | AID 720551, 2013;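 active = maximum activity change below -70%; inconclusive = maximum activity change between -70% and -50%; inactive = maximum activity change above -50%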; note: % is set by controls: 0 for no effect and ±100 for the full control effect
Target sequence (Q12809 whole entry, looked up): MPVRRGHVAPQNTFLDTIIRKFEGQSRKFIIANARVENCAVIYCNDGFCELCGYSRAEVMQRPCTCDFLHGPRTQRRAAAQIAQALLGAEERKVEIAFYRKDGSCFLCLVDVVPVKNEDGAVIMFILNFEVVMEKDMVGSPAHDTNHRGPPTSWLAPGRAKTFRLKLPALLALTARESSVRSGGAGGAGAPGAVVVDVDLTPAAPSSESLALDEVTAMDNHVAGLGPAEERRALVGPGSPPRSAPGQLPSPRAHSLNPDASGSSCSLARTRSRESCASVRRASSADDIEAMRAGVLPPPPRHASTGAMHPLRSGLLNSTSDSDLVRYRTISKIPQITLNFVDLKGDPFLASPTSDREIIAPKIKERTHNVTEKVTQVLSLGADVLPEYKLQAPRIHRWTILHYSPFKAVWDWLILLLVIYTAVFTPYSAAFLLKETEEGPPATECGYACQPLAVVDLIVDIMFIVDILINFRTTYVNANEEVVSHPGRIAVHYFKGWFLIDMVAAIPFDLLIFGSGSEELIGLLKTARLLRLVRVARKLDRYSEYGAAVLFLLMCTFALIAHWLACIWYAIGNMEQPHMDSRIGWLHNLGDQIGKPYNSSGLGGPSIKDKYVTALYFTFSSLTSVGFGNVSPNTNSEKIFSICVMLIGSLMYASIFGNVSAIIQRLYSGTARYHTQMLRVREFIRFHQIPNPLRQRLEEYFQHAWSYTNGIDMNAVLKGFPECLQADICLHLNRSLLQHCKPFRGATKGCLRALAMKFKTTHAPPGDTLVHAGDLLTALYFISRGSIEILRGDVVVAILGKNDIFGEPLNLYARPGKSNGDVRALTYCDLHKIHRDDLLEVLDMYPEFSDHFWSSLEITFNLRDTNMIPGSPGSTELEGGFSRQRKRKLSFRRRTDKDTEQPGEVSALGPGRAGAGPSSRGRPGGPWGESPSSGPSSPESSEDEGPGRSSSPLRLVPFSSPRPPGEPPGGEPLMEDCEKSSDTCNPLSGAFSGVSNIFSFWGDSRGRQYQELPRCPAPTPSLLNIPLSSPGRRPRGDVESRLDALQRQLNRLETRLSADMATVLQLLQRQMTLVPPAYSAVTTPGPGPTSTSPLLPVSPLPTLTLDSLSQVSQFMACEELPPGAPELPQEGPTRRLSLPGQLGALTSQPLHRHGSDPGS
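U2OS cells transduced with wild-type KCNH2 virus are loaded with FluxOr dye for 45 min, and thallium flux is measured in kinetic reads before and after stimulation buffer. Rate constants are normalized to DMSO controls.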
KB-3-1 tox: qHTS assay for MDR1-selective chemotherapeutics: Primary screen using the parental adenocarcinoma cell KB-3-1 | KB-3-1 viability, CellTiter-Glo ATP luminescence, 72 h | Potency, µM (highest dose often 46.1 µM), usual class: cytotoxic | 1.4% of 400,000 active; note: potency is the fitted concentration of half-maximal effect; % is set by controls: 0 for no effect and ±100 for the full control effect; nearly all actives have a fitted effect of over 60% in size
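Multi-concentration cytotoxicity screen in KB-3-1 cells grown in DMEM lacking phenol red with 10% FBS. After 72 h at 37 °C with compound, ATP-dependent luminescence was recorded.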
MCF10A rerep: A quantitative high throughput screen for small molecules that induce DNA re-replication in MCF 10a normal breast cells. MCF 10A DNA re-replication, Hoechst nuclear intensity, 48 h. Potency, µM (titrated, usually from 46.1 µM), for inactives: at the top dose activity, positive = re-replication, most hits filed as activators. 2.9% of 350,000 active; note: potency is the fitted concentration of half-maximal effect; % of control where 0% means no effect; nearly all actives have a fitted effect of over 50% in size
KCNH2 3.1 block: qHTS for Inhibitors of KCHN2 3.1: Mutant qHTS; U2OS KCNH2 3.1, thallium flux FluxOr; stronger effect = lower value; 0.95% of 340,000 active; Potassium voltage-gated channel subfamily H member 2, brain isoform KCNH2 3.1 (human); activity change, % (tested at about 1.8 µM);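 active = maximum activity change below -70%; inconclusive = maximum activity change from -70% to -50%; inactive = maximum activity change above -50%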;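 note: thallium influx rate constant from kinetic fluorescence after stimulation buffer; % is set by controls: 0 for no effect and ±100 for the full control effect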
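Steps: virus added to U2OS suspension (4 h, RT, dark); medium with 10% FBS added, cells plated, 37 C overnight; FluxOr/Red40 loading buffer 45 min RT; stimulation buffer, 2 min kinetic read; rate constant normalized.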
* marks the source's active call; other numbers are inactive results; [ ] = remark or other dose. Unless noted, calls come from the whole dose curve; as a rule, active = well fitted curve in the direction sought with a large enough effect; inconclusive = small, poorly fitted or top-dose-only effect, or another doubt; inactive = no such curve, though single readings can be large; an effect the other way counts as inactive or inconclusive.

For O=C(Nc1nnc(SCc2ccc(F)cc2)s1)c1ccccn1 the results were SW480 rereplic 13µM*, KB-V1 cytotox inconclusive, KCNH2 WT inh 2, KB-3-1 tox inconclusive, MCF10A rerep inconclusive and KCNH2 3.1 block -3.
`Cc1ccc(C)c(N2CCN(C(=O)c3cc4c(C)nc5ccccc5c4o3)CC2)c1` gave SW480 rereplic -9%, KB-V1 cytotox inactive, KCNH2 WT inh -7, KB-3-1 tox inactive, MCF10A rerep 21µM* and KCNH2 3.1 block inconclusive.
Screening Cc1ccc(Cl)cc1N1CCN(S(=O)(=O)c2ccc3c(c2)CCN3C(=O)C2CCC2)CC1 returned KB-V1 cytotox inactive and KB-3-1 tox inactive.
`CC(C)CCNC(=O)C1CCN(C(=O)c2cc3sccc3n2Cc2ccc(Cl)cc2)CC1` gave KB-V1 cytotox inactive and KB-3-1 tox inactive.
O=C1CCC(C(=O)OCC(=O)N2N=C3/C(=C/c4ccccc4)CCCC3C2c2ccccc2)N1 (stereo unspecified) was read as SW480 rereplic -2%, KB-V1 cytotox inconclusive, KCNH2 WT inh 11, KB-3-1 tox 21µM*, MCF10A rerep 23% and KCNH2 3.1 block -15.
Screening N#Cc1c(-c2ccccc2F)cc(C2CC2)nc1SCC(=O)c1cccs1 returned SW480 rereplic 10µM*, KB-V1 cytotox inconclusive, KCNH2 WT inh 2, KB-3-1 tox inactive, MCF10A rerep inconclusive and KCNH2 3.1 block 4.
Screening COc1ccc(N/C=C/C(=O)c2sc(-c3ccccc3)nc2C)cc1 returned SW480 rereplic inconclusive, KB-V1 cytotox 18µM*, KCNH2 WT inh 12, KB-3-1 tox inconclusive, MCF10A rerep inconclusive and KCNH2 3.1 block -7.
COc1ccc(C)cc1NC(=O)CNC(C)C(=O)Nc1ccc(C(C)=O)cc1 (stereo unspecified) was read as SW480 rereplic 19%, KB-V1 cytotox inactive, KCNH2 WT inh 3, KB-3-1 tox inactive, MCF10A rerep -10% and KCNH2 3.1 block 8.
Screening COc1ccc(-c2cc(C(=O)Nc3cnn(Cc4ccccc4C)c3)no2)cc1OC returned SW480 rereplic inconclusive, KB-V1 cytotox inactive, KCNH2 WT inh -248*, KB-3-1 tox inactive, MCF10A rerep -5% and KCNH2 3.1 block -14.
`C=CCN1C(=CCO)[C@H]2C[C@H]3[C@@H]1CC[C@@]31c3ccccc3N3C=C4[C@@H]5N(/C=C/2[C@H]31)c1ccccc1[C@]51CC[C@H]2[C@H]1C[C@@H]4/C(=C/CO)N2CC=C` gave SW480 rereplic -8%[20.6 µM] and MCF10A rerep -4%[20.6 µM].
Screening COc1ccc(-c2cn(-c3ccc(Cl)cc3)c3[n+]2CCCCC3)cc1 returned SW480 rereplic 3%, KB-V1 cytotox inactive, KCNH2 WT inh -8, KB-3-1 tox 9.2µM*, MCF10A rerep inconclusive and KCNH2 3.1 block -35.
For COc1ccc(C(CCN2CCOCC2)c2c(O)cc(OC)cc2OC)cc1 (stereo unspecified) the results were SW480 rereplic inconclusive, KB-V1 cytotox inactive, KCNH2 WT inh 18, KB-3-1 tox inactive, MCF10A rerep 24% and KCNH2 3.1 block -6.
`COc1ccccc1NC(=O)c1ccc2[nH]c(C)cc(=O)c2c1` gave KB-V1 cytotox inconclusive and KB-3-1 tox inactive.
For Cc1cc(NC(=O)/C=C/c2ccc(Br)cc2)no1 the results were SW480 rereplic 10µM*, KB-V1 cytotox inconclusive, KCNH2 WT inh -3, KB-3-1 tox inactive, MCF10A rerep 4% and KCNH2 3.1 block 3.
CN1/C(=C\C(=S)NC(=O)c2ccc([N+](=O)[O-])cc2)C(C)(C)c2ccccc21 was read as SW480 rereplic 2%, KB-V1 cytotox inactive, KCNH2 WT inh -8, KB-3-1 tox inactive, MCF10A rerep -2% and KCNH2 3.1 block -2.
`CCOc1cc(/C=C/c2ccc3cccc([N+](=O)[O-])c3n2)ccc1O` gave KB-V1 cytotox 21µM*, KCNH2 WT inh -5, KB-3-1 tox 12µM*, MCF10A rerep inconclusive and KCNH2 3.1 block -10.
`CC(C)NC(=O)NC(=O)COC(=O)c1cccc(S(=O)(=O)N2CCCCC2)c1` gave SW480 rereplic inconclusive, KB-V1 cytotox inconclusive, KCNH2 WT inh -4, KB-3-1 tox inactive, MCF10A rerep -76% and KCNH2 3.1 block -5.
For CN(C)C1=NCCN1CC1CCCC1 the results were SW480 rereplic -4%, KB-V1 cytotox inactive, KCNH2 WT inh 5, KB-3-1 tox inactive, MCF10A rerep 28% and KCNH2 3.1 block -2.
Screening O=C1NC(=Nc2ccc(O)cc2)S/C1=C\C=C\c1ccco1 returned SW480 rereplic inconclusive, KB-V1 cytotox 2.3µM*, KCNH2 WT inh 12, KB-3-1 tox 3.3µM*, MCF10A rerep inconclusive and KCNH2 3.1 block -6.
Screening CCOc1ccc(-c2nc(N)ncc2-c2ccccc2)c(O)c1 returned SW480 rereplic 16%, KB-V1 cytotox inconclusive, KCNH2 WT inh -3, KB-3-1 tox 15µM*, MCF10A rerep 17% and KCNH2 3.1 block 2.
`CCCSc1nnc(Sc2nnnn2-c2ccccc2)s1` gave SW480 rereplic 6.5µM*, KB-V1 cytotox 13µM*, KCNH2 WT inh 4, KB-3-1 tox 5.2µM*, MCF10A rerep inconclusive and KCNH2 3.1 block 20.
For COc1ccc(C(=O)C[n+]2cccc3cc(OC)ccc32)cc1 the results were SW480 rereplic -1%, KB-V1 cytotox inactive, KCNH2 WT inh -1, KB-3-1 tox 16µM*, MCF10A rerep -3% and KCNH2 3.1 block -8.
For C/C(=N/NC(=O)C1CC1(c1ccccc1)c1ccccc1)c1ccco1 (stereo unspecified) the results were SW480 rereplic -1%, KB-V1 cytotox inactive, KCNH2 WT inh -5, KB-3-1 tox inactive, MCF10A rerep 10% and KCNH2 3.1 block 2.
